Results from the supplement of paper PMC4166925.
± gives the standard deviation of the averaged measurements. The full ranking holds about 33,000 sequences; the median of “E-score (dimensionless, -0.5 to 0.5)” is about -0.046, and the highest 2% start at about 0.36. For the sample, the highest values were picked, then their nearest neighbours and some sequences at random.

test system: T1, SpTbr T-box DNA-binding domain (GST fusion); test: PBM E-score of 8-mer (E-score (dimensionless, -0.5 to 0.5)); Tbr is Tbrain of the sea star Patiria miniata (Pm) or the sea urchin Strongylocentrotus purpuratus (Sp); higher = stronger binding preference; conditions: the construct has about 5 more residues each side
T1 sequence: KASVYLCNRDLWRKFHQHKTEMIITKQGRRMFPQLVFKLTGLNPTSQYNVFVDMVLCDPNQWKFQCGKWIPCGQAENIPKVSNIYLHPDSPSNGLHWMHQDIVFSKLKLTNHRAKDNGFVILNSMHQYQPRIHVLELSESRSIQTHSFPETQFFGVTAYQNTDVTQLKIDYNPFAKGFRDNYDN
Outline: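 Each ungapped 8-mer received an enrichment E-score from the Universal PBM Analysis Suite, averaged over duplicate arrays. The proteins were Tbr T-box DNA-binding domains, covering the whole T-box plus about five flanking residues, fused to GST and expressed in BL21 E. coli at 20 °C before glutathione affinity purification. Universal Agilent oligonucleotide arrays were made double-stranded by primer extension and incubated with 200 nM protein in PBS (pH 7.5). The arrays were then scanned and quantified, and every 8-mer was scored from probe intensities.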

In order of falling “PBM E-score of 8-mer” value:
1. AGGTGTTG  0.482 ± 0.0055
2. GTGTCAAC  0.4761 ± 0.0027
3. GGGTGTCA  0.475 ± 0.0055
4. GGGTGTTA  0.463 ± 0.0026
5. CGGTGTGA  0.456 ± 0.0098
6. CACACTTA  0.447 ± 0.0064
7. CACACTTC  0.4456 ± 0.0039
8. CGAGGTGC  0.445 ± 0.0072
9. GTGTCAAA  0.444 ± 0.0081
10. GTGTCACA  0.436 ± 0.011
11. CCTGACAC  0.427 ± 0.01
12. TGACACCA  0.419 ± 0.0076
13. CGAGGTGA  0.418 ± 0.01
14. CTGTGAAC  0.4126 ± 0.00049
15. ACACCCGA  0.41 ± 0.0072
16. AACACTTC  0.407 ± 0.0093
17. GTGTCATA  0.404 ± 0.022
18. CGGTGTCA  0.398 ± 0.02
19. CTGTGAAA  0.396 ± 0.017
20. AACACTTG  0.3953 ± 0.0019
21. AGAGGTGC  0.394 ± 0.014
22. CACCTACC  0.394 ± 0.01
23. GACACTTA  0.393 ± 0.0065
24. GTGTCAGA  0.387 ± 0.023
25. GCGTCAAC  0.3857 ± 0.0035
26. GCTGACAC  0.386 ± 0.039
27. AACACTTA  0.386 ± 0.031
28. AGGTGTTC  0.3819 ± 0.00093
29. ACACCCGC  0.3794 ± 0.0031
30. GGAGGTGA  0.374 ± 0.035
31. CACCTACG  0.373 ± 0.0055
32. CACCTACA  0.371 ± 0.014
33. GTGTCGCA  0.367 ± 0.021
34. TTGTGAAA  0.361 ± 0.04
35. CTGTCAAC  0.35 ± 0.023
36. ACTGACAC  0.349 ± 0.011
37. CGGTGTTA  0.3373 ± 0.0021
38. CGCACTTA  0.329 ± 0.0023
39. ACCACACT  0.328 ± 0.0063
40. ACACCCGG  0.317 ± 0.042
41. GCGTGTCA  0.313 ± 0.024
42. GCGTCAAA  0.31 ± 0.029
43. ATGTCACA  0.3087 ± 0.00058
44. GCACCCGC  0.305 ± 0.035
45. AGCACTTC  0.3006 ± 0.0019
46. AGAGGTGA  0.298 ± 0.023
47. CTGTGAAG  0.296 ± 0.027
48. AGAGGTGG  0.285 ± 0.031
49. ATGTCAAC  0.267 ± 0.024
50. ATGTGAAA  0.263 ± 0.03
51. CGACACCG  0.257 ± 0.037
52. CTGTCAAA  0.249 ± 0.057
53. GCCACTTA  0.244 ± 0.011
54. CCGTCAAC  0.24 ± 0.021
55. CTGTCGCA  0.235 ± 0.054
56. CACACTGA  0.235 ± 0.0071
57. CGGGGTGC  0.233 ± 0.02
58. ATGTCGCA  0.231 ± 0.039
59. GCTGACAA  0.227 ± 0.031
60. ATCACTTC  0.226 ± 0.033
61. AACACTAG  0.222 ± 0.049
62. GGTTGTTA  0.213 ± 0.048
63. AGCTGTTG  0.208 ± 0.0081
64. CTGTCAGA  0.207 ± 0.025
65. GCGCTGTA  0.206 ± 0.014
66. ATGTCACG  0.204 ± 0.017
67. ATGTGAAC  0.203 ± 0.012
68. CGAGTTAA  0.193 ± 0.008
69. CGATGTGA  0.183 ± 0.017
70. CACACTGC  0.175 ± 0.0027
71. CGACACGA  0.174 ± 0.041
72. CCCACTTC  0.171 ± 0.018
73. ATCACTTG  0.169 ± 0.064
74. CCTGACAA  0.153 ± 0.0094
75. CGATGTCA  0.1339 ± 0.00055
76. TCGTAGCA  0.128 ± 0.038
77. GCAGCCAC  0.126 ± 0.026
78. AGATGACG  0.125 ± 0.029
79. CTGTCATA  0.122 ± 0.036
80. CCTGACAG  0.121 ± 0.0013
81. ACATCCAG  0.11 ± 0.03
82. CCACCCGC  0.105 ± 0.028
83. CTTCACTA  0.0992 ± 0.0044
84. AACACTGA  0.0941 ± 0.085
85. GACACTGA  0.093 ± 0.019
86. CCCGATAA  0.0927 ± 0.11
87. CCACACGG  0.0912 ± 0.023
88. TTGTCAAA  0.0897 ± 0.09
89. ATCACTTA  0.0863 ± 0.053
90. ATTTGTGG  0.075 ± 0.012
91. ACCATTGA  0.0727 ± 0.061
92. GGGGGTCA  0.0604 ± 0.0046
93. GTATGGCA  0.0595 ± 0.0057
94. CGAACGAG  0.0552 ± 0.067
95. CGAGGTCA  0.0539 ± 0.041
96. AGATGTTG  0.0448 ± 0.039
97. CGGTGTGC  0.0403 ± 0.015
98. AGATGTTC  0.0355 ± 0.018
99. AGGAGGGG  0.0237 ± 0.0028
100. TATTGCCA  0.0232 ± 0.0082
101. GGTGCATA  0.0222 ± 0.011
102. CGAGGTTA  0.0218 ± 0.011
103. GGAGGTCA  0.0169 ± 0.067
104. CAACACGG  0.0142 ± 0.003
105. TCACCCGA  0.0108 ± 0.15
106. AACTGCTC  0.00139 ± 0.031
107. CCGCTCTC  -0.00942 ± 0.013
108. TCATTACA  -0.0133 ± 0.029
109. GACGCCCA  -0.0155 ± 0.091
110. AACCCGTT  -0.0209 ± 0.077
111. CTCGGGTC  -0.0239 ± 0.0073
112. GTAGCTTA  -0.0295 ± 0.0053
113. CGGTGTCC  -0.0339 ± 0.0071
114. CGCTCGAC  -0.0351 ± 0.11
115. CCATGCGC  -0.0395 ± 0.1
116. GCCCACTA  -0.0422 ± 0.07
117. ATACAGAC  -0.0432 ± 0.019
118. CCCGCCTA  -0.0474 ± 0.13
119. CCCGTTAC  -0.0493 ± 0.068
120. CGATCCGA  -0.0614 ± 0.036
121. AACTAGGC  -0.0665 ± 0.022
122. CCCTTGCG  -0.0683 ± 0.034
123. CGGTGTTC  -0.0703 ± 0.07
124. CAGATTGA  -0.076 ± 0.021
125. CGTAGTGC  -0.0779 ± 0.017
126. TCCAATAA  -0.0798 ± 0.025
127. CCAACTCA  -0.0818 ± 0.049
128. AAAGAGGG  -0.0825 ± 0.036
129. CCAGAAGC  -0.0847 ± 0.077
130. GTCTCAGA  -0.0914 ± 0.014
131. GACCTACA  -0.0944 ± 0.046
132. ACATATCC  -0.0962 ± 0.058
133. ATAAGTCA  -0.102 ± 0.017
134. ATCCTGTA  -0.104 ± 0.036
135. ATCCAATG  -0.108 ± 0.019
136. CGAGGTAC  -0.11 ± 0.026
137. GCAAAAAA  -0.111 ± 0.022
138. GTACTATA  -0.112 ± 0.079
139. CCTATTCG  -0.116 ± 0.11
140. AAGCTTAC  -0.128 ± 0.056
141. GACCTACC  -0.129 ± 0.006
142. AAACTATG  -0.131 ± 0.049
143. CGAGTATC  -0.139 ± 0.032
144. TCTATCAA  -0.141 ± 0.0063
145. AACTGACT  -0.141 ± 0.043
146. TCAGGCAA  -0.143 ± 0.02
147. CCGACCTC  -0.148 ± 0.046
148. ATGTCAGA  -0.15 ± 0.011
149. GCAGCCCC  -0.15 ± 0.027
150. GGGGGTTA  -0.156 ± 0.038
151. AACCTACG  -0.159 ± 0.083
152. AGAGGTTC  -0.172 ± 0.065
153. GTTCAATA  -0.174 ± 0.0066
154. AACCTACC  -0.182 ± 0.056
155. CCCCTACG  -0.185 ± 0.019
156. GGATTGGA  -0.187 ± 0.026
157. TACAGCGA  -0.193 ± 0.038
158. CAGTATTC  -0.193 ± 0.092
159. ACCAGACT  -0.1941 ± 0.0019
160. GCTCTGTA  -0.199 ± 0.025
161. ATGTCATA  -0.202 ± 0.0053
162. CAGAAATG  -0.202 ± 0.012
163. CAGAGATC  -0.204 ± 0.022
164. CGAGGTCC  -0.207 ± 0.017
165. CGTCCTGC  -0.234 ± 0.0096
166. TACCTACA  -0.24 ± 0.016
167. CAAGGTCC  -0.257 ± 0.041
168. CGTTTTCC  -0.282 ± 0.054
169. GGCCCAGA  -0.2892 ± 0.0023
170. CAGAAGCC  -0.308 ± 0.064
171. GCCGGATA  -0.321 ± 0.0046
172. ATGTAGGG  -0.355 ± 0.013
